# Source: PubChem BioAssay
# Values joined by “and” are separate entries in the source; they are usually repeats but may differ in a detail not shown here. Equal values may be shown once. For some of these results: Results with a measured potency or affinity are listed apart. Active and inactive are the calls of the source.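 The calls were made as follows, unless noted: active = dose curve with midpoint inside tested range, moderate steepness, plateau gap beyond fit error, low compound glow and bead-link interference; inactive = the rest.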
# How the values were obtained:
# [1] = target: GTPase HRas (Homo sapiens) (UniProt P01112); assay: inhibitors of GTP binding to wildtype Ras, dose response, biochemical, multiplex bead flow cytometry (AID 1335;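 active = fitted half-maximal concentration within 10 nM to 100 µM, steepness 0.5 to 2, significant signal drop, low assay interference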); details: bead-based flow cytometry, Bodipy-GTP binding to GST-Ras; at 100 µM (top of the series) unless noted
# [2] = system: Ras-related protein Rab-7a (dog), GTP binding; assay: Rab7 GTP binding inhibitors, potency, dose response, biochemical, wildtype, multiplex bead flow cytometry (AID 1336; call rule not given here)
# [3] = target: Ras-related C3 botulinum toxin substrate 1 (Homo sapiens) (UniProt P63000); assay: wildtype Rac1 GTP binding inhibitors, dose response, biochemical, multiplex bead flow cytometry (AID 1340); details: GST-Rac1 beads, Bodipy-FL-GTP binding; at 100 µM (top of the series) unless noted
# [4] = target: GTPase HRas (Homo sapiens) (UniProt P01112); assay: activated Ras mutant GTP binding inhibitors, dose response, biochemical, multiplex bead flow cytometry (AID 1341;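 active = dose-response curve with midpoint inside the tested range, moderate steepness, significant amplitude and little compound fluorescence or bead-attachment interference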;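 also: GST-tagged constitutively activated Ras mutant immobilized on beads and multiplexed with other GTPases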)
# [5] = target: Cell division control protein 42 homolog (Homo sapiens) (UniProt P60953); assay: wildtype Cdc42 GTP-binding inhibitors, dose response, biochemical, multiplex bead flow cytometry, Bodipy-FL-GTP (AID 1334;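 active = fitted half-maximal concentration within the tested range, moderate curve steepness, significant signal drop, and little compound fluorescence or bead-linkage interference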); details: bead-based flow cytometry, Bodipy-FL-GTP binding to GST-Cdc42; at 100 µM (top of the series) unless noted
# [6] = RPL19A-GFP modulators, yeast TOR pathway, confirmation, cell-based, S. cerevisiae, flow cytometry, cherry picks, mother/daughter gates (AID 2270;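 active = GFP response below 50% of the DMSO control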); details: S. cerevisiae RPL19A-GFP strain, 3 h, at 10 µM, stronger effect = lower value, 100 = same GFP as DMSO wells
# [7] = LAP4-GFP expression modulators in yeast, confirmation, cell-based, cherry picks, flow cytometry, mother/daughter gates (AID 2271;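 active = GFP response above 150% of the DMSO control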;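 also: ratio of sample to DMSO plate mean so 100% equals DMSO level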); details: S. cerevisiae LAP4-GFP strain, 3 h, at 10 µM, stronger effect = higher value, 100 means same as DMSO control
# [8] = modulators of MEP2-GFP levels in yeast, confirmation, S. cerevisiae, flow cytometry GFP, cherry picks (AID 2272;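 active = GFP response above 150% of the DMSO control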;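 also: ratio of well signal to plate DMSO mean so 100% equals DMSO level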); details: S. cerevisiae MEP2-GFP strain, 3 h, at 10 µM, stronger effect = higher value
# [9] = AGP1-GFP expression modulators, hit retest, confirmation, cell-based, flow cytometry, S. cerevisiae, cherry picks (AID 2273;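 active = GFP response above 150% of the DMSO level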;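 also: median GFP channel fluorescence over the whole cell population gate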); details: S. cerevisiae AGP1-GFP strain, 3 h, at 10 µM
# [10] = modulators of CIT2-GFP expression in yeast, confirmation, S. cerevisiae, GFP fusion, cherry picks, mother/daughter gates (AID 2274;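 active = GFP response above 150% of the DMSO level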); details: S. cerevisiae CIT2-GFP strain, flow cytometry, 3 h, at 10 µM, stronger effect = higher value
# [11] = measured here: daughter cell gate
# [12] = measured here: mother cell gate
# Chain of Cell division control protein 42 homolog (Homo sapiens) (P60953 whole entry, looked up): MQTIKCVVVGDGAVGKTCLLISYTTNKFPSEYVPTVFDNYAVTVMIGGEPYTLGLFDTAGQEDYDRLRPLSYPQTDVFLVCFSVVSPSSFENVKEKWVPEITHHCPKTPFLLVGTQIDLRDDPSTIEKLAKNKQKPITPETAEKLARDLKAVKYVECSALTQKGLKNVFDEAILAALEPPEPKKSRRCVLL
# Chain of GTPase HRas (Homo sapiens) (P01112 whole entry, looked up): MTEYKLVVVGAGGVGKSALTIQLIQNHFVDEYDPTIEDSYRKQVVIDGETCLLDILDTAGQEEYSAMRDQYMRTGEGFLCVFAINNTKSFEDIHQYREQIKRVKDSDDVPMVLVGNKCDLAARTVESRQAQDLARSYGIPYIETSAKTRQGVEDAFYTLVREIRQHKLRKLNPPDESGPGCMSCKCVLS
compound,measurement,setting,value
CCOC(=O)c1cc([N+](=O)[O-])c([N+](=O)[O-])cc1NC(C)=O,"GTP binding, percent of control",[1],75%
same,outcome,[2],inactive
same,"GTP binding signal, raw median fluorescence (lower = inhibition) (MCF (arbitrary fluorescence units))",[3],241
same,outcome,[4],inactive
CS(=O)(=O)c1ccc(C(=O)OCC(=O)NC(=O)C2CCCCC2)cc1[N+](=O)[O-],"GTP binding, percent of control",[1],76.2%
same,outcome,[2],inactive
same,"GTP binding signal, raw median fluorescence (lower = inhibition) (MCF (arbitrary fluorescence units))",[3],200
same,outcome,[4],inactive
Cc1cccc(N=Cc2[nH]c3ccc(Br)c(Cl)c3c2O)c1,"GTP binding signal, raw median fluorescence (lower = inhibition) (MCF (arbitrary fluorescence units))",[3],240
O=C(Nc1nnc(-c2ccc3c(c2)OCCO3)o1)c1ccc(Cc2ccccc2)cc1,"GTP binding, percent of control",[1],83.9%
same,outcome,[2],inactive
same,"GTP binding signal, raw median fluorescence (lower = inhibition) (MCF (arbitrary fluorescence units))",[3],144
same,outcome,[4],inactive
COc1cc(OC)c(-c2c3cc(O)c(=O)cc-3oc3cc(O)c(O)cc23)cc1OC,"GTP binding signal, raw median fluorescence (lower = inhibition) (MCF (arbitrary fluorescence units))",[3],480
CCCc1nc2c(=O)n(C)c(=O)nc-2n(C)n1,"GTP binding, percent of control",[1],84.4%
same,outcome,[2],inactive
same,outcome,[4],inactive
Cc1ccccc1N(CC(=O)N/N=C/c1ccccc1Cl)C(=O)c1ccccc1,"GTP binding signal, raw median fluorescence (lower = inhibition) (MCF (arbitrary fluorescence units))",[3],212
CCOc1ccccc1-c1c2cc(O)c(=O)cc-2oc2cc(O)c(O)cc12,"GTP binding signal, raw median fluorescence (lower = inhibition) (MCF (arbitrary fluorescence units))",[3],184
O=S(=O)(c1cccc(-c2nnc(SCc3ccc(Cl)cc3)o2)c1)N1CCCCC1,"GTP binding signal, raw median fluorescence (lower = inhibition) (MCF (arbitrary fluorescence units))",[3],182
Cc1ccc(NC(=O)C2=C(c3ccccc3)S(=O)(=O)CCS2(=O)=O)cc1,"fluorescence, percent of control (lower = inhibition)",[5],22.2%
same,"GTP binding, percent of control",[1],79.3%
same,outcome,[2],inactive
same,"GTP binding signal, raw median fluorescence (lower = inhibition) (MCF (arbitrary fluorescence units))",[3],222
same,outcome,[4],inactive
COC(=O)c1cccnc1SCCc1ccccc1,"GTP binding, percent of control",[1],125%
same,"GTP binding signal, raw median fluorescence (lower = inhibition) (MCF (arbitrary fluorescence units))",[3],72.5
same,outcome,[4],inactive
NS(=O)(=O)c1ccc(N2N=C(c3ccccc3)CC2c2cccc(F)c2)cc1 (configuration not stated),"GTP binding, percent of control",[1],50% and 86.8%
same,outcome,[2],inactive
same,"GTP binding signal, raw median fluorescence (lower = inhibition) (MCF (arbitrary fluorescence units))",[3],0 and 100
same,outcome,[4],inactive
COc1ccc(OC)c(-c2c3cc(O)c(=O)cc-3oc3cc(O)c(O)cc23)c1,"GTP binding signal, raw median fluorescence (lower = inhibition) (MCF (arbitrary fluorescence units))",[3],137
Cc1cc(C(=O)Cn2nc(C(=O)O)c3ccccc3c2=O)c(C)n1-c1ccc(OC(F)F)cc1,"fluorescence, percent of control (lower = inhibition)",[5],28.1%
same,"GTP binding, percent of control",[1],75.5%
same,outcome,[2],inactive
same,outcome,[4],inactive
CCc1ccc(NS(=O)(=O)c2ccc3[nH]cc(C(=O)N4CCc5ccccc54)c(=O)c3c2)cc1,"GTP binding, percent of control",[1],62.6%
same,outcome,[2],inactive
same,"GTP binding signal, raw median fluorescence (lower = inhibition) (MCF (arbitrary fluorescence units))",[3],167
same,outcome,[4],inactive
Cc1ccc(C(=O)COC(=O)c2ccc3c(c2)C(=O)N(c2cccc4ncccc24)C3=O)cc1,"GTP binding signal, raw median fluorescence (lower = inhibition) (MCF (arbitrary fluorescence units))",[3],151
COc1ccc(-c2cc(C#N)nc(N3CCNCC3)n2)cc1,"GTP binding, percent of control",[1],153%
same,outcome,[2],inactive
same,"GTP binding signal, raw median fluorescence (lower = inhibition) (MCF (arbitrary fluorescence units))",[3],182
same,outcome,[4],inactive
Cc1ccc(SC(CC(=O)c2ccc(C(C)(C)C)cc2)C(=O)O)cc1 (configuration not stated),"fluorescence, percent of control (lower = inhibition)",[5],26.6%
same,"GTP binding, percent of control",[1],72.6%
same,outcome,[2],inactive
same,"GTP binding signal, raw median fluorescence (lower = inhibition) (MCF (arbitrary fluorescence units))",[3],240
same,outcome,[4],inactive
same,GFP response vs DMSO,[6],95.8% (inactive)
same,GFP response vs DMSO,[6]; [11],94%
same,GFP response vs DMSO,[6]; [12],97.3%
same,GFP response relative to DMSO,[7],106% (inactive)
same,GFP response relative to DMSO,[7]; measured here: daughter cell gate response,103%
same,GFP response relative to DMSO,[7]; measured here: mother cell gate response,111%
same,GFP response vs DMSO,[8],94.4% (inactive)
same,"GFP response, % of DMSO",[9],99.3% (inactive)
same,"GFP response, % of DMSO",[10],92.2% (inactive)
same,"GFP response, % of DMSO",[10]; [11],90.5%
same,"GFP response, % of DMSO",[10]; [12],91.8%
CC(=O)Oc1ccc2c(c1)Oc1cc(OC(C)=O)ccc1C21OC(=O)c2ccccc21,"GTP binding signal, raw median fluorescence (lower = inhibition) (MCF (arbitrary fluorescence units))",[3],720
N#C/C(=C/c1ccc(N2CCCCC2)o1)C(=O)Nc1ccc2ccccc2c1,"GTP binding signal, raw median fluorescence (lower = inhibition) (MCF (arbitrary fluorescence units))",[3],469
Cc1cccc2cc(CN(Cc3cccs3)C(c3nnnn3C3CCCC3)C(C)C)c(=O)[nH]c12 (configuration not stated),"GTP binding, percent of control",[1],60.6%
same,outcome,[2],inactive
same,"GTP binding signal, raw median fluorescence (lower = inhibition) (MCF (arbitrary fluorescence units))",[3],207
same,outcome,[4],inactive
CCCN1C(=O)/C(=C/C=C2\N(CC)c3ccccc3C2(C)C)SC1=S,"GTP binding, percent of control",[1],127%
same,outcome,[2],inactive
same,"GTP binding signal, raw median fluorescence (lower = inhibition) (MCF (arbitrary fluorescence units))",[3],176
same,outcome,[4],inactive
OC(CNCCc1ccc(Cl)cc1)COc1ccc2ccccc2c1 (configuration not stated),"fluorescence, percent of control (lower = inhibition)",[5],40.2%
same,"GTP binding, percent of control",[1],85.7%
same,outcome,[2],inactive
same,outcome,[4],inactive
COc1ccc(-c2cc(=O)c3cc(OC)ccc3[nH]2)cc1,"GTP binding signal, raw median fluorescence (lower = inhibition) (MCF (arbitrary fluorescence units))",[3],229
CCn1cc(C(=O)OCC(=O)c2cc(C)n(-c3ccc(OC(F)F)cc3)c2C)c(=O)c2ccc(C)nc21,"GTP binding signal, raw median fluorescence (lower = inhibition) (MCF (arbitrary fluorescence units))",[3],148
CC(=O)c1ccc(C#CC(=O)c2ccc([N+](=O)[O-])cc2)cc1,"GTP binding, percent of control",[1],204%
same,outcome,[2],inactive
same,"GTP binding signal, raw median fluorescence (lower = inhibition) (MCF (arbitrary fluorescence units))",[3],55.9
same,outcome,[4],inactive
